Records with an inconclusive call do not appear. A number with no mark means an inactive call. The source made the active and inactive calls. Calls follow the shape of the full dose curve.

The record followed here is PubChem BioAssay (Tox21).
% is scaled to controls: 0 for no effect and ±100 for the full control effect.

D(2) dopamine receptor (Homo sapiens), sequence (P14416 whole entry, looked up): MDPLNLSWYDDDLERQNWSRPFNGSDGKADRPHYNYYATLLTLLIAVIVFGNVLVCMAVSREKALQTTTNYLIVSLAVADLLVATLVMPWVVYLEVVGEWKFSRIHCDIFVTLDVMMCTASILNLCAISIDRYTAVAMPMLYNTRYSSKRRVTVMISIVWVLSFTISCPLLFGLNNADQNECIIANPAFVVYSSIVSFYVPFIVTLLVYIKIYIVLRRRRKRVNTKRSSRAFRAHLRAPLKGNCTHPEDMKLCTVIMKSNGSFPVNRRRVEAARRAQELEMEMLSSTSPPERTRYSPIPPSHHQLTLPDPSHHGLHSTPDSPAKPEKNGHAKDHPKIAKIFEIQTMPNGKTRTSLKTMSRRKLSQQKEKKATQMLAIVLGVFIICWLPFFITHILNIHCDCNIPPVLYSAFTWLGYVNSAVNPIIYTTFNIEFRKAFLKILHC

This assay addresses D(2) dopamine receptor (Homo sapiens) (UniProt P14416). In words: Dopamine D2 receptor (DRD2) small molecule agonists, cell-based qHTS assay (AID 1963594). Also: nearly all actives have a fitted effect of over 35% in size. Conditions: HEK293-DRD2 cAMP HTRF, agonist mode, 30 min; series mostly up to 92.4 µM; activation: at the top concentration. From the text:
National Center for Advancing Translational Sciences [NCATS]
Division of Preclinical Innovation [DPI]
U.S. Environmental Protection Agency [EPA]
National Institutes of Environmental Health Sciences [NIEHS]
National Toxicology Program [NTP]
U.S. Food and Drug Administration [FDA]
DRD2 is the D2 subtype of the dopamine receptor, which is coupled to Gi subtype of G protein-coupled receptor. This G protein-coupled receptor inhibits adenylyl cyclase activity. The DRD2-HEK293 cell line stably expressing D2 dopamine receptor can be used for screening agonists and antagonists of interactions between D2 and its ligands. The Hek293-DRD2 cAMP assay is based on HTRF technology. It measures changes of cAMP accumulation in response to Gi coupled GPCR activation or inhibition.
Tox21 Assay Protocol Summary:
DRD2-Hek293 cells were dispensed at 600 cells/3uL/well in 1536-well white plates using a Multidrop Dispenser. After the assay plates were incubated at a 37 C/5% CO2 incubator for 24 h, 1 uL of Ro20-1724 at final concentration of 0.1 mM was transferred to the assay plate by a Flying Reagent Dispenser. Following Ro20-1724 addition, 23 nL of compound dissolved in DMSO, positive controls or DMSO only was added to the assay plates via Wako pintool station. The assay plates were incubated at room temperature for 10 min. Next, 1 uL of NKH477 at 200nM was added into the plates. After the assay plates were incubated at room temperature for an additional 30 min, 2.5 ul/well of cAMP-d2 and 2.5 ul/well of anti-cAMP-cryptate were added respectively into the assay plates using a Flying Reagent Dispenser. The plates were incubated at room temperature for 1 h. The fluorescence intensity in the plates was measured at 340 nm excitation and 665 & 620 nm emission by an Envision plate reader.
With `Cc1ccc2cc3c(ccc4ccccc43)c3c2c1CC3`, the “activation” value was -0.807% [at 42.5 µM].

As for `Cc1nnc2n1-c1sc(CCC(=O)N3CCOCC3)cc1C(c1ccccc1Cl)=NC2`, the “activation” value is 7.66% [at 42.5 µM].

Consider `CC[N+]1(CCOC(=O)C(O)(c2ccccc2)c2ccccc2)CCCCC1`, for which the “activation” value is -9.46% [at 42.5 µM].

`CC(C)(C)c1ccc(OP(=O)(Oc2ccccc2)Oc2ccccc2)cc1`: the “activation” value was -3.84%.

For `CN[C@@H](C)[C@H](O)c1ccccc1`, the “activation” value was -0.344% [at 42.5 µM].

In the case of `CC(C)(C)c1ccc(CCOc2ncnc3ccccc23)cc1`, the “activation” value was -4.03%.

As for `N#CC(O)c1ccccc1` (stereo not given), the “activation” value is 1.01%.

As for `O=C1NC(=O)C(=O)C(=O)N1`, the “activation” value is 3.18%.

Regarding `C[C@]12C=CC(=O)C=C1CC[C@@H]1[C@@H]2CC[C@@]2(C)[C@H]1CC[C@]2(C)O`, the “activation” value was 2.4% [at 42.5 µM].

Regarding `CCCCN(CCCC)C(=S)[S-].CCCCN(CCCC)C(=S)[S-].[Zn+2]`, the “activation” value is 8.49%.

Take `CCCCNC(=O)OCC#CI`: the Potency entry was “inactive”.

Consider `O=[N+]([O-])c1ccccc1Cl`, for which the “activation” value was 0.172%.

In the case of `N#CN=C1SCCN1Cc1ccc(Cl)nc1`, the “activation” value was -16.3%.

As to `COc1ccc2[nH]cc(CCN(C(C)C)C(C)C)c2c1`, the “activation” value is -7.49%.

`c1ccc2nc(N3CCNCC3)ccc2c1`: the “activation” value is 3.69% [at 42.5 µM].

In the case of `Cc1cc(OC(=O)N(C)C)nn1C(=O)N(C)C`, the “activation” value was -5.24%.

With `N#C/C=C/C#N`, the “activation” value was 0.255%.

For the molecule `Nc1ccccc1-c1ccccc1`, the “activation” value was -1.66%.

As for `O=C(CCCCl)c1ccc(F)cc1`, the “activation” value was -3.29% [at 42.5 µM].

In the case of `ClCCCCCCCl`, the “activation” value was -1%.

On to `CCNP(=S)(OC)O/C(C)=C/C(=O)OC(C)C` (stereo not given), for which the “activation” value is -0.0663%.

`Oc1ccc(C2(c3ccc(O)cc3)c3ccccc3-c3ccccc32)cc1`: the “activation” value was -11.5%.

`Brc1ccc(Oc2ccc(Br)cc2Br)c(Br)c1`: the “activation” value was -3.38%.

On to `Fc1ccc(C2(Cn3cncn3)OC2c2ccccc2Cl)cc1` (stereo not given), for which the “activation” value was -1.28%.

As to `O=C1CCCCC1Cl` (stereo not given), the “activation” value was 0.109%.

As to `C=C(C)[C@H]1CN[C@H](C(=O)O)[C@H]1CC(=O)O`, the “activation” value is 1.38% [at 42.5 µM].

In the case of `CCOC(=O)CCN(SN(C)C(=O)Oc1cccc2c1OC(C)(C)C2)C(C)C`, the “activation” value was -12.2%.

As for `COP(=S)(OC)Oc1ccc(S(N)(=O)=O)cc1`, the “activation” value is -1.16% [at 42.5 µM].

As for `O=[N+]([O-])c1cccc(CCl)c1`, the “activation” value is -2.49%.

On to `CC(C)[C@@H](Nc1ccc(C(F)(F)F)cc1Cl)C(=O)OC(C#N)c1cccc(Oc2ccccc2)c1` (stereo not given in full), for which the “activation” value was 2.83%.

Turning to `O=C(O)c1cc[c]([Hg][Cl])cc1`, the “activation” value is 0.376%.

Turning to `N#CC(CCc1ccc(Cl)cc1)(Cn1cncn1)c1ccccc1` (stereo not given), the “activation” value is -7.36%.

Regarding `Nc1ccc(Cl)cc1C(=O)c1ccccc1F`, the “activation” value was -10.8% [at 42.5 µM].

As to `N[C@@H]1C[C@H]1c1ccccc1`, the “activation” value is 0.0001% [at 42.5 µM].

Take `Cc1nc(N(C)C)nc(OC(=O)N(C)C)c1C`: the “activation” value was -15.1%.

As for `Cc1nnc(-c2ccccc2)c(=O)n1N`, the “activation” value was 5.23%.

Turning to `COP(=S)(OC)Oc1ccc([N+](=O)[O-])cc1Cl`, the “activation” value was -0.455%.

With `CCSC(=O)Cl`, the “activation” value was 6.62%.

As for `O=[N+]([O-])c1ccc(Oc2ccc(C(F)(F)F)cc2[N+](=O)[O-])cc1`, the “activation” value was -5.63%.

Take `O=c1oc2ccccc2c(O)c1C1CCCc2ccccc21` (stereo not given): the “activation” value was 0.94%.
